# Test results from PubChem BioAssay AID624126 (The Scripps Research Institute Molecular Screening Center, 2012).
# Out of some 360,000 compounds screened, about 1,400 (0.39%) were called active.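 The calls were made as follows: active = activation above its plate's cutoff, the mean activation of sample wells plus 3 SD; inactive = the rest.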 Shown is part of a subset that was picked to be rich in actives.
# Target: Muscarinic acetylcholine receptor M4 (Homo sapiens) (UniProt P08173)
# Assay: CHRM4 PAMs potentiating acetylcholine calcium signal – CHO-K1 cells, Fluo-8 calcium fluorescence, primary screen (AID 624126)
# Details: CHO-K1 hM4/Gqi5, Fluo-8 calcium fluorescence, ACh EC20; at 3 µM; stronger effect = higher value; 0% = ACh EC20, 100% = maximal ACh
# Muscarinic acetylcholine receptor M4 (Homo sapiens), sequence (P08173 whole entry, looked up): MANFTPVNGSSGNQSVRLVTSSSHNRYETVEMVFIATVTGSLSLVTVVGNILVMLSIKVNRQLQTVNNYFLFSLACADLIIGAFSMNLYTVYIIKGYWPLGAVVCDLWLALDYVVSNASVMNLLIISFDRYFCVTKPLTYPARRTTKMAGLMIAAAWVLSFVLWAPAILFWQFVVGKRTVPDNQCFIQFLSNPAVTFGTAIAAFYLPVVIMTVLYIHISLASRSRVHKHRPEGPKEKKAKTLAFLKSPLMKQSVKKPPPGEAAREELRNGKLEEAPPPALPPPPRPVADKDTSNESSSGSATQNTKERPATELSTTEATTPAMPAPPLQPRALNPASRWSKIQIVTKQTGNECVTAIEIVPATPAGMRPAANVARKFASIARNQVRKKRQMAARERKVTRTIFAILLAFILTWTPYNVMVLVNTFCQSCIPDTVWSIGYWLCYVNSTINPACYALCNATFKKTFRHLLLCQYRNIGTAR
row,SMILES,activation
1,Cc1cc2c(cc1C)[n+](C)cn2CC(O)COCC1CC=CCC1 (centres undefined),4.04% (inactive)
2,O=C(OCC(=O)N(CCc1ccccc1)Cc1ccccc1)c1ccccc1[N+](=O)[O-],-11% (inactive)
3,CCc1nnc(NS(=O)(=O)c2ccc(NC(=S)NC(=O)/C=C/c3cccs3)cc2)s1,-0.35% (inactive)
4,O=C(Nc1ccccc1Cl)c1ccccc1S(=O)(=O)c1ccccc1[N+](=O)[O-],24.3% (active)
5,CN(CC(=O)NCCc1ccc(F)cc1)CC(=O)Nc1ccc(F)c(F)c1F,21.1% (active)
6,CN1CCN(c2cc3c(cc2F)c(=O)c(C(=O)O)cn3CCF)CC1,8.31% (inactive)
7,CCOc1ccc(/C=C/C(=O)N(CC)CC(=O)NCc2cccs2)cc1OC,-5.1% (inactive)
8,CN(CC(=O)Nc1c(Cl)cccc1Cl)C(=O)c1ccncc1,0.17% (inactive)
9,CCN1C(=O)c2cccc3c(S(=O)(=O)Nc4ccccc4O)ccc1c23,17.5% (active)
10,Cc1nc(CN2CCN(C(=O)CCc3nnc(Cc4c[nH]c5ccccc45)o3)CC2)cs1,-5.85% (inactive)
11,CC1COc2ccccc2N1C(=O)c1cccnc1Cl (centres undefined),-13.4% (inactive)
12,O=[N+]([O-])c1ccc2[nH]c3c(c2c1)CCCC3O (centres undefined),6.6% (inactive)
13,Cc1cc(C)cc(N)c1,-1.71% (inactive)
14,COc1ccc2c(-c3ccccc3)cc(SCC(=O)N(C)C3CCS(=O)(=O)C3)nc2c1 (centres undefined),-1.12% (inactive)
15,O=C(O)CCn1cc(/C=C/C(=O)c2ccc(Cl)cc2)c(-c2cccc(Br)c2)n1,-5.08% (inactive)
16,CCn1c(SCC(=O)Nc2cc(C)ccc2C)nnc1-c1cnccn1,35.7% (active)
17,COC(=O)c1c(NC(=O)COC(=O)[C@@H](NS(=O)(=O)c2ccccc2)C(C)C)sc2c1CCC2,-4.52% (inactive)
18,Cc1cccc(N(C(=O)c2ccc(CN3CCOCC3)o2)C(C(=O)NC2CCCCC2)c2ccc(F)cc2)c1 (centres undefined),15.7% (active)
19,COc1cc(/C=C/C(=O)N2CCc3ccccc3C2)cc(OC)c1OC,-4.53% (inactive)
20,C=CCOc1ccc(/C=C/C(=O)OC(C)C(=O)Nc2ccc(NC(C)=O)cc2)cc1 (centres undefined),0.99% (inactive)
21,CCOc1ccccc1C1NC(=O)NC(C)=C1C(=O)OCc1ccco1 (centres undefined),-5.48% (inactive)
22,COc1ccc(NC(=O)CCn2ccnc2)c(OC)c1,-8.61% (inactive)
23,CCN(CC)S(=O)(=O)c1ccc(NC(=O)c2cccnc2Cl)c(NC(=O)c2cccnc2Cl)c1,2.53% (inactive)
24,Cc1sc2ncnc(N3CCC(C(=O)NNC(=O)c4ccc(F)cc4)CC3)c2c1C,-3.74% (inactive)
